Screens deposited in PubChem BioAssay by several laboratories.
Only some compounds are listed: those with a hit (about 2.3% of all), similar ones and a draw of the others.
GLD-1 TGE inh – GLD-1-TGE RNA interaction inhibition (C. elegans); Q17339; purified GLD-1 + fluorescein TGE RNA, fluorescence polarization; inhibition, % at 5.96 µM; hit rate 0.44% among 320,000;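 active = percent inhibition above a per-plate cutoff, the plate mean of test compounds plus 3 SD, cut at about 30% in these data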
Target sequence (Q17339 whole entry, looked up): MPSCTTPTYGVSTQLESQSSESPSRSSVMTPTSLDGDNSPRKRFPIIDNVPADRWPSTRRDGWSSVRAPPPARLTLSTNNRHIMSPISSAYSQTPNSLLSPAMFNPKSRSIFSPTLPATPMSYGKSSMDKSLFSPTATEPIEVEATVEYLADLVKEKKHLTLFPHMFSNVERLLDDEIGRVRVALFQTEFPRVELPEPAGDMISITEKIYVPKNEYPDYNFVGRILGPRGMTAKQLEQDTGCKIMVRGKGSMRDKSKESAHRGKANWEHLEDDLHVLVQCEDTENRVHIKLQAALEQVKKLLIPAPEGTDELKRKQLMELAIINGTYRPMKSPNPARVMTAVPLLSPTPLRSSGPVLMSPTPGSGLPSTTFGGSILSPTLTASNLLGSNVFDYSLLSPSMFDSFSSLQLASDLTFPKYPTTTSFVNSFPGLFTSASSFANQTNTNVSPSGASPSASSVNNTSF
BCLXL inh – Bcl-xL (human) inhibition; inhibition, % at 10.9 µM; AID 2129; GST-Bcl-xL / FITC-Bim BH3 peptide fluorescence polarization; hit rate 0.7% among 320,000; Q07817;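 active = inhibition above the mean of all tested compounds plus 3 SD, cutoff set per campaign, cut at about 30% in these data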;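 note: inhibitors lower millipolarization by displacing the labeled peptide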
Target sequence (Q07817 whole entry, looked up): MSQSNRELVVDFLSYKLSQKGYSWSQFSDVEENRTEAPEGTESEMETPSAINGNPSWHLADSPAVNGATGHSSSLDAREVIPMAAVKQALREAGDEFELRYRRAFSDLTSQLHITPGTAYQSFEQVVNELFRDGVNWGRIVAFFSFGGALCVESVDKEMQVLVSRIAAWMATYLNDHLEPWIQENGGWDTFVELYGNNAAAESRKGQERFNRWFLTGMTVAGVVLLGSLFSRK
MCL1 BIM primary – MCL1-BIM-BH3 interaction inhibition (human) | GST-MCL1 / FITC-Bim-BH3 fluorescence polarization | inhibition, % at 10.9 µM | hit rate 0.68% among 320,000;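 active = inhibition above the mean inhibition of all tested compounds plus 3 SD, set per campaign, cut at about 40% in these data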;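 note: higher means more loss of mP so more displacement of Bim peptide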
Mcl1-Noxa inh – Mcl-1/Noxa interaction inhibition; AID 1022; hit rate 1.5% among 220,000; Q07820; inhibition, % at 21.7 µM; TR-FRET Mcl-1/Noxa peptide binding, 2 h;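 active = compounds that cut the protein-peptide binding signal by more than 50% relative to plate controls in a single-dose test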;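 note: His-tagged Mcl-1 with rhodamine Noxa BH3 peptide and terbium anti-His antibody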
Mcl1 Bid PPI – disrupts binding of human Mcl-1 to Bid peptide; Q07820; TR-FRET Mcl-1/Bid-Dy647 peptide binding, 1536-well; inhibition, % at 21.7 µM; hit rate 0.97% among 220,000; AID 1021;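 active = compounds that cut the binding signal by more than half at the single screening dose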;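 note: His-tagged Mcl-1 with europium anti-His antibody binding Bid BH3 peptide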
Mcl-1 Bim block – human Bim-Mcl-1 interaction inhibition | Q07820 | Bead-based flow cytometry, Bim peptide-Mcl-1 binding | inhibition, % at 10 µM | hit rate 0.1% among 190,000 | AID 1009; in the data active = inhibition above about 40%
Hits are given with their value.

Cn1cc(/C=C/c2cc[n+](C)cc2)c2cc(F)ccc21 was read as GLD-1 TGE inh 77, BCLXL inh inactive and MCL1 BIM primary inactive.
Cc1c(C(=O)NC(=S)N(Cc2ccccc2)c2ccccn2)cccc1[N+](=O)[O-] was read as GLD-1 TGE inh inactive, BCLXL inh inactive and MCL1 BIM primary inactive.
`CCc1cc(C(=O)N=Nc2c(O)[nH]c3ccc([N+](=O)[O-])cc23)c2ccccc2n1` gave GLD-1 TGE inh inactive, BCLXL inh inactive, MCL1 BIM primary inactive, Mcl1-Noxa inh 92, Mcl1 Bid PPI inactive and Mcl-1 Bim block inactive.
For CCOC(=O)c1cc2c(ccn2-c2ccc(F)cc2)n1CC(=O)NC(C)(C)C the results were GLD-1 TGE inh inactive, BCLXL inh inactive, MCL1 BIM primary inactive, Mcl1-Noxa inh inactive, Mcl1 Bid PPI inactive and Mcl-1 Bim block inactive.
Screening COc1cc(C2C(C#N)=C(N)N(c3sc4c(c3C#N)CCCC4)C3=C2C(=O)CC(C)(C)C3)cc(OC)c1OC (stereo unspecified) returned GLD-1 TGE inh inactive, BCLXL inh inactive, MCL1 BIM primary inactive, Mcl1-Noxa inh inactive, Mcl1 Bid PPI inactive and Mcl-1 Bim block inactive.
`CCCC[n+]1ccn(C2=C([O-])c3ccccc3C(=O)/C2=N\S(=O)(=O)c2ccccc2)c1` gave GLD-1 TGE inh inactive, BCLXL inh inactive, MCL1 BIM primary inactive, Mcl1-Noxa inh inactive, Mcl1 Bid PPI inactive and Mcl-1 Bim block inactive.
Cc1ccc(SC2=C(Sc3ccc(C)cc3)C(=O)c3ccccc3C2=O)cc1 was read as GLD-1 TGE inh inactive, BCLXL inh inactive, MCL1 BIM primary inactive, Mcl1-Noxa inh 69 and Mcl1 Bid PPI inactive.
For CCOC(=O)C1(C)NC(c2ccc(OC)c(OC)c2)C2C(=O)N(CC)C(=O)C21 (stereo unspecified) the results were GLD-1 TGE inh inactive, BCLXL inh inactive, MCL1 BIM primary inactive, Mcl1-Noxa inh inactive, Mcl1 Bid PPI inactive and Mcl-1 Bim block inactive.
`Cc1nnc(-c2cccc(Br)c2)c2cn(-c3ccccc3)nc12` gave GLD-1 TGE inh inactive, BCLXL inh inactive, MCL1 BIM primary inactive, Mcl1-Noxa inh inactive, Mcl1 Bid PPI inactive and Mcl-1 Bim block inactive.
`NC(=O)C1CC(=O)N(c2ccc(OCC(=O)Nc3ccc(F)cc3)cc2)C1` (stereo unspecified) gave GLD-1 TGE inh inactive, BCLXL inh inactive and MCL1 BIM primary inactive.
CCC(C)(C)n1nnnc1C(c1cccc(C#N)c1)N1CCN(c2cccc(C)c2C)CC1 (stereo unspecified) was read as GLD-1 TGE inh inactive, BCLXL inh inactive, MCL1 BIM primary inactive, Mcl1-Noxa inh 70, Mcl1 Bid PPI inactive and Mcl-1 Bim block inactive.
For CC1(C)Cc2c(c(-c3ccccc3)[nH]c(=O)c2C#N)CS1 the results were GLD-1 TGE inh inactive, BCLXL inh inactive, MCL1 BIM primary inactive, Mcl1-Noxa inh inactive, Mcl1 Bid PPI inactive and Mcl-1 Bim block inactive.
`Cc1nc([N+](=O)[O-])c(C(=O)OCc2cccc(Br)c2)n1C` gave GLD-1 TGE inh inactive, BCLXL inh inactive, MCL1 BIM primary inactive, Mcl1-Noxa inh inactive, Mcl1 Bid PPI inactive and Mcl-1 Bim block inactive.
`Cc1ccc(CNC(=O)CN2c3cccc4cccc(c34)S2(=O)=O)cc1` gave GLD-1 TGE inh inactive, BCLXL inh 42.1 and MCL1 BIM primary inactive.
CCO[C@H]1OC(C(N)=O)=C[C@@H](c2ccccc2)[C@@H]1CCCO was read as GLD-1 TGE inh inactive, BCLXL inh inactive, MCL1 BIM primary inactive, Mcl1-Noxa inh inactive, Mcl1 Bid PPI 51 and Mcl-1 Bim block inactive.
Screening CN(Cc1ccccc1)C(=O)NC1CCCCC1 returned GLD-1 TGE inh inactive, BCLXL inh inactive, MCL1 BIM primary inactive, Mcl1-Noxa inh inactive and Mcl1 Bid PPI inactive.
For Cc1ccc(CNC(=O)CSc2ccsc2[N+](=O)[O-])cc1 the results were GLD-1 TGE inh inactive, BCLXL inh inactive, MCL1 BIM primary inactive, Mcl1-Noxa inh inactive, Mcl1 Bid PPI inactive and Mcl-1 Bim block inactive.
O=C(CN1CCN(S(=O)(=O)c2ccccc2)CC1)Nc1ccnn1C1CCCC1 was read as GLD-1 TGE inh inactive, BCLXL inh inactive and MCL1 BIM primary inactive.
Screening CCCN(CCC)C(C(=O)Nc1cccc(OC)c1)c1ccccc1 (stereo unspecified) returned GLD-1 TGE inh inactive, BCLXL inh inactive, MCL1 BIM primary inactive, Mcl1-Noxa inh inactive, Mcl1 Bid PPI 95.2 and Mcl-1 Bim block inactive.
`CCOc1cccc(C(=O)Nc2ccc(N3CCCC3)cc2)c1` gave GLD-1 TGE inh inactive, BCLXL inh inactive and MCL1 BIM primary inactive.
Screening CC(C)CCNC(=O)[C@H](Cc1ccccc1)N1Cc2ccccc2C1=O returned GLD-1 TGE inh inactive, BCLXL inh inactive and MCL1 BIM primary inactive.
Screening CCOC(=O)c1sc(NC(=O)CSc2nnc(-c3ccco3)n2CC)c(C(=O)OCC)c1C returned GLD-1 TGE inh inactive, BCLXL inh inactive, MCL1 BIM primary inactive, Mcl1-Noxa inh 64.3, Mcl1 Bid PPI inactive and Mcl-1 Bim block inactive.
Cc1ccccc1NS(=O)(=O)c1ccc(OCC(=O)N2CCCC2)cc1 was read as GLD-1 TGE inh inactive, BCLXL inh inactive, MCL1 BIM primary inactive, Mcl1-Noxa inh 57.6, Mcl1 Bid PPI inactive and Mcl-1 Bim block inactive.
Screening COc1cc(NC(=O)c2ccccc2)c(OC)cc1NC(C)=O returned GLD-1 TGE inh inactive, BCLXL inh inactive, MCL1 BIM primary inactive, Mcl1-Noxa inh inactive, Mcl1 Bid PPI inactive and Mcl-1 Bim block inactive.
CN(Cc1ccc(F)cc1)S(=O)(=O)c1nnc(NC(=O)c2ccccc2)s1 was read as GLD-1 TGE inh inactive, BCLXL inh inactive and MCL1 BIM primary inactive.
`N#Cc1cccc(C(=O)Nc2ccc(S(=O)(=O)Nc3nccs3)cc2)c1` gave GLD-1 TGE inh inactive.
`Cc1ccc(C(=O)OCC(=O)Nc2ccc(N(C)C)cc2)cc1NC(=O)c1ccco1` gave GLD-1 TGE inh inactive, BCLXL inh inactive, MCL1 BIM primary inactive, Mcl1-Noxa inh 79.2, Mcl1 Bid PPI inactive and Mcl-1 Bim block inactive.
Screening Cc1ccc(-n2cccc2/C=C2/C(=N)N3C(=NC2=O)SN=C3S(C)(=O)=O)cc1Cl returned GLD-1 TGE inh inactive, BCLXL inh inactive, MCL1 BIM primary inactive, Mcl1-Noxa inh 116, Mcl1 Bid PPI 97 and Mcl-1 Bim block inactive.
For CC(/C=C/c1ccco1)=N\NC(=O)c1cc(C)[nH]n1 the results were GLD-1 TGE inh inactive, BCLXL inh inactive, MCL1 BIM primary inactive, Mcl1-Noxa inh 77.8, Mcl1 Bid PPI inactive and Mcl-1 Bim block inactive.
COc1ccc(NC(=O)Cn2ncc(Cl)c(Cl)c2=O)cc1S(=O)(=O)N1CCOCC1 was read as GLD-1 TGE inh inactive, BCLXL inh inactive, MCL1 BIM primary inactive, Mcl1-Noxa inh 78, Mcl1 Bid PPI inactive and Mcl-1 Bim block inactive.
Screening COc1ccccc1OC(=O)Nc1ccc(Cl)cc1 returned GLD-1 TGE inh inactive, BCLXL inh 48 and MCL1 BIM primary 47.
Screening N#Cc1c(-c2ccco2)cc(C2CC2)nc1N returned GLD-1 TGE inh inactive, BCLXL inh inactive, MCL1 BIM primary inactive, Mcl1-Noxa inh inactive, Mcl1 Bid PPI inactive and Mcl-1 Bim block inactive.
For CC(=O)c1ccc2c3c(cccc13)C(=O)N(c1c(C)nn(C)c1C)C2=O the results were GLD-1 TGE inh inactive, BCLXL inh inactive, MCL1 BIM primary inactive, Mcl1-Noxa inh inactive, Mcl1 Bid PPI inactive and Mcl-1 Bim block inactive.
Screening CC1=C(c2ccccc2)[N+](=O)C2(CCCC2)N1[O-] returned GLD-1 TGE inh inactive, BCLXL inh inactive, MCL1 BIM primary inactive, Mcl1-Noxa inh inactive, Mcl1 Bid PPI inactive and Mcl-1 Bim block inactive.
